Rce1 inhib = yeast Ras-converting enzyme inhibition. Q03530. yeast membranes, quenched prenylated peptide cleavage fluorescence. calls only. hit rate 0.27% among 290,000. AID 2563;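 active means fall in fluorescence gain of 50% or more versus controls, with final raw signal at or below 3038400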;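 further: plate controls were neutral control wells for no effect and wells lacking membranes for full effect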
ANO1 activ = mouse TMEM16A channel activation, primary screen; HEK293 TMEM16A/YFP-H148Q/I152L, iodide quench fluorescence; stronger effect = lower value; B-score at 10 µM; AID 623877; hit rate 0.3% among 340,000;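 active means fluorescence-ratio B-score plate-corrected deviation score at least 3 library SD below zero, with starting fluorescence score within 5 deviations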;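 further: channel opened by trigger with iodide after compound preincubation; score built on the fluorescence ratio of max minus min over baseline; more negative score means more quench and so TMEM16A activation or potentiation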
ANO1 block = blocks the mouse calcium-activated chloride channel TMEM16A; AID 588511; hit rate 1.2% among 310,000; HEK293 TMEM16A/YFP iodide influx fluorescence, ionomycin; Q8BHY3; normalized B-score (activity score, 25-100; higher = stronger inhibition) at 10 µM;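 active means ratio plate-corrected score three or more library SD toward inhibition, starting fluorescence score within five deviations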;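 further: score derived from kinetic fluorescence span divided by baseline fluorescence per well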
CHT PAM = human CHT allosteric activation; CHT-expressing cells, membrane potential dye, choline EC20; stronger effect = higher value; LV-AA mutant CHT in HEK293 cells; Q9GZV3; hit rate 0.49% among 310,000; B-score at 10 µM;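 active means initial fluorescence not abnormally high and integrated response B-score, plate-corrected, over 3 SD above library mean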
Kir21 inh = Kir2.1 (mouse) channel inhibition | HEK293-Kir2.1, FluxOR thallium flux fluorescence; stronger effect = lower value | hit rate 0.85% among 310,000 | P35561 | AID 1672 | B-score at 10 µM;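 active means fluorescence ratio B-score at or below minus 3 SD of library scores, with starting-brightness B-score within 2 SD, cut at about -4.2 in these data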;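 further: channel flux triggered by added potassium and thallium sulfate stimulus; B-score of peak minus minimum fluorescence over baseline after thallium stimulus; more negative B-score means stronger Kir2.1 block with less thallium influx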
Target sequence (P35561 whole entry, looked up): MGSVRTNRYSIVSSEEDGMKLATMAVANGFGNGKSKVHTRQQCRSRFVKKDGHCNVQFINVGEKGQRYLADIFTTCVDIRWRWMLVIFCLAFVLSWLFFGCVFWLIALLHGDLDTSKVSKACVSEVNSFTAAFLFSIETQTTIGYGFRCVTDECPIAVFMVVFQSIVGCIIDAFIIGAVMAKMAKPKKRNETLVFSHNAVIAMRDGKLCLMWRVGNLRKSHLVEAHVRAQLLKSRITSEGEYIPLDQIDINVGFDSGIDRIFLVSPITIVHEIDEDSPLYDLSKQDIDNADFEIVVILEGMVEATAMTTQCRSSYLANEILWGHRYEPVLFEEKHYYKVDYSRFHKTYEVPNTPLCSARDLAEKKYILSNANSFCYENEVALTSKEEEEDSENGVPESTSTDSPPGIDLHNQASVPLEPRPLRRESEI
CHT block = inhibitors of human choline transporter CHT. CHT-expressing cells, membrane potential dye, choline response; stronger effect = lower value. Q9GZV3. hit rate 0.86% among 310,000. B-score at 10 µM;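 active means B-score over 3 SD under the library average, and starting fluorescence ratio not unusually high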;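 further: choline stimulus applied at its EC90 after an EC20 pre-addition; B-score computed on integrated fluorescence ratio after choline addition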
CHT act confirm = human CHT activation, confirmatory screen. shares compounds with CHT PAM. CHT-expressing cells, membrane potential dye fluorescence (FDSS); % of choline EC20–EC90 response window; HEK293 expressing CHT LV-AA mutant; choline added at its EC20. activation, % at 10 µM. hit rate 91% among 2,500. AID 504833;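 active means primary screen active, with duplicate mean activation above negative control mean plus 3 SD, cut at about 11% in these data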
HEK293 MP dye = counter-screen for CHT activators: effect in parental HEK293 cells; shares compounds with CHT PAM; membrane potential dye fluorescence (FDSS); measured after EC20 choline addition; ratio readout change at 10 µM, hits read low; hit rate 62% among 2,500; AID 623908;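 active means duplicate-averaged ratio beyond 3 SD from buffer wells, up or down, though filed actives are nearly all decreases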
The depositor's hits bear a star; i = inactive; nt = no result shown; + = active, no number. Rows were chosen to be rich in hits. Some 3.2% of all compounds tested hit in one or more screens of this group.

SMILES	Rce1 inhib	ANO1 activ	ANO1 block	CHT PAM	Kir21 inh	CHT block	CHT act confirm	HEK293 MP dye
Cc1ccc(CN2CC(C(=O)Nc3ccc(F)c([N+](=O)[O-])c3)CC2=O)cc1 (configuration not stated)	i	i	i	i	-0.04	i	nt	nt
COc1ccc(C(=O)Nc2ccncc2)c(OC)c1	i	i	i	6.59*	1.67	i	21.5*	-55.9*
N#CC(C#N)=C1c2cc(S(=O)(=O)NCCO)ccc2-c2ccc(S(=O)(=O)NCCO)cc21	i	i	i	9.53*	-0.03	i	54.1*	-51.8*
CCCN1C2=NCCN2c2cc(C)c(C)cc21	i	i	i	8.34*	0.2	i	41.8*	-46.4*
O=C1c2cc(S(=O)(=O)NCCO)ccc2-c2ccc(S(=O)(=O)NCCO)cc21	i	i	i	i	1.34	i	41.0*	-35*
Cc1ccc(N(CC(=O)N/N=C/c2cc(C)n(-c3ccccc3)c2C)S(C)(=O)=O)c(C)c1	i	i	i	i	0.2	i	24.0*	i
COC(=O)c1ccc(N2CCN(C)CC2)c(NC(=O)c2cccnc2)c1	i	i	i	10.3*	1.82	i	51.8*	-101*
COc1ccc(C2CC(=O)Oc3c(C(CCN4CCCC(C)C4)c4ccc(N(C)C)cc4)c(OC)cc(OC)c32)cc1 (configuration not stated)	i	i	i	i	0.53	i	nt	nt
CCCCCN1C2=NCCN2c2ccccc21	nt	i	i	i	-0.04	i	34.1*	-31*
Nc1nc(N2CCN(C(=O)c3ccco3)CC2)nc2ccc(Br)cc12	i	i	i	i	-0.1	i	19.9*	-31.6*
COc1ccc(C(=O)N/N=C/c2ccccn2)cc1OC	i	i	i	10.4*	0	i	54.2*	-66*
CN(C)/C=N/c1c(C#N)cnn1-c1ccccc1	i	i	i	i	0.18	i	nt	nt
O=C1CC2(CCN(C(=O)c3c(F)cccc3Cl)CC2)Oc2ccccc21	i	i	i	8.67*	1.64	i	-3.0	i
O=C(CNC(=O)c1ccc(Br)o1)Nc1cccc(S(=O)(=O)N2CCOCC2)c1	i	i	i	i	-0.09	i	nt	nt
Fc1ccc(COc2ccccc2CNCc2ccncc2)cc1	i	i	i	i	-2.02	i	nt	nt
Cc1ccc(S(=O)(=O)N2CCCCC2)cc1NC(=O)C1CCC1	nt	i	nt	nt	nt	nt	nt	nt
COC(=O)c1ccccc1NC(=O)CN1CCN(C23CC4CC(CC(C4)C2)C3)CC1	i	i	i	6.87*	-2.63	i	30.3*	i
COc1ccc(C(=O)N2CCC(C(=O)N3CCN(Cc4ccccc4)CC3)CC2)cc1	i	i	i	i	0.07	i	nt	nt
Cc1cc(N2CCN(S(=O)(=O)c3ccccc3)CC2)c2ccccc2n1	i	i	i	10.1*	-2.01	i	53.3*	-72.7*
Cc1cc(N2CCN(C(=O)c3ccco3)CC2)c2ccccc2n1	i	i	i	6.86*	-0.22	i	39.3*	-53.5*
Cc1ccc(/C=C/c2ccc(=O)n(Cc3ccccc3Cl)n2)cc1	i	i	i	i	0.11	i	nt	nt
O=C(NCc1ccco1)c1ccc(N2CCCC2=O)cc1	i	i	i	i	0.61	i	nt	nt
COc1ccc(OC)c(C(c2nnnn2C2CCCC2)N2CCN(c3ccccc3F)CC2)c1 (configuration not stated)	i	i	i	i	0.38	i	34.7*	i
CC(C)C[C@H](NC(=O)c1nc[nH]c1C(=O)N1CCN(c2ccccc2)CC1)C(=O)OCc1ccccc1	i	i	i	i	0.06	i	nt	nt
O=C(NCC1CC1)[C@@H]1C[C@H]1[C@@H](NP(=O)(c1ccccc1)c1ccccc1)c1ccccc1	i	i	i	i	0.67	i	-8.9	i
CCOC(=O)C1CCN(C(=O)CN(c2ccc3c(c2)OCO3)S(C)(=O)=O)CC1	nt	i	i	i	0.11	i	nt	nt

From PubChem BioAssay
